A short description of assay [1]: HepG2 liver cancer cell viability effects, profiling panel, resazurin fluorescence, 24 h, PK04 Diversity Set (AID 1172). Also: test concentration not given here. The following applies: higher = more signal. A general note: Resazurin is reduced to fluorescent resorufin, in cell work by metabolically active cells.
Assay [2] is described as follows: basal S. cerevisiae growth modulation, no modifier, primary screen, OD600, strain BY4716, 24 h, basal condition (AID 1173). The settings on record: OD600, 24 h, higher = more signal, called active from +8 up or from −8 down.
The nature of assay [3]: MM1S myeloma cell viability, profiling panel, resazurin fluorescence, basal, 24 h, PK04 Diversity Set (AID 1174).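 Also: MM1S multiple myeloma cell line; test concentration not given here.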 The settings on record: higher = more signal, called active from +8 up or from −8 down.
Assay [4] deals with Dihydroorotate dehydrogenase (quinone), mitochondrial (Plasmodium falciparum (isolate 3D7)) (UniProt Q08210). Kind of assay: PfDHODH enzyme inhibitors, primary screen, biochemical, C-terminal His tag, absorbance 600 nm (AID 1175).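 Also: recombinant parasite enzyme with a five histidine tag at its C terminus; test concentration not given here.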 The settings on record: DCIP absorbance 600 nm, higher = more signal, called active from +8 up or from −8 down.
Assay [5] is described as follows: P. aeruginosa biofilm formation inhibitors, primary screen, strain PAO1, LB-PBS medium, absorbance 600 nm (AID 1176). Also: test concentration not given here. The settings on record: P. aeruginosa PAO1 growth/biofilm, A600, 12 h; higher = more signal.
The nature of assay [6]: S. cerevisiae RM11-1a growth modifiers, primary screen, strain RM11-1a, OD600, basal, 24 h (AID 1177).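 Also: cultures grown under basal conditions with no added stressor; test concentration not given here.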 The settings on record: OD600, 24 h, higher = more signal, called active from +8 up or from −8 down.
Assay [7] can be described thus: E. coli acrAB mutant growth effects, primary screen, E. coli filamentation inducers, strain DRC39, OD650, 24 h (AID 1178).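 Also: growth measured as culture turbidity by optical density at 650 nm; test concentration not given here.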 The settings on record: higher = more signal, called active from +8 up or from −8 down.
Assay [8] is described as follows: E. coli acrAB mutant growth effects, primary screen, E. coli filamentation inducers, strain DRC39, OD650, 48 h (AID 1179).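 Also: screen aims at cell division blockers that make cells filament.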 The settings on record: E. coli DRC39 delta-acrAB growth, higher = more signal, called active from +8 up or from −8 down.
Assay [9] can be described thus: RPMI8226 myeloma cell viability, profiling panel, resazurin fluorescence, basal, 24 h, PK04 Diversity Set (AID 1180).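 Also: RPMI8826 multiple myeloma cell line at 5000 cells per well; test concentration not given here.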 The following applies: higher = more signal.
The target of assay [10] is E3 ubiquitin-protein ligase XIAP (Homo sapiens) (UniProt P98170). The experiment in a line: XIAP binders, primary screen, biophysical, small-molecule microarray, fluorescence 635 nm (AID 1181).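 Also: score merges 667 nm emission and signal to noise over triplicate slides.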 The following applies: small-molecule microarray binding, higher = more signal.

Activity calls are given as the source filed them. Unless noted, no rule for the calls is given here.

Chain of E3 ubiquitin-protein ligase XIAP (Homo sapiens) (P98170 whole entry, looked up): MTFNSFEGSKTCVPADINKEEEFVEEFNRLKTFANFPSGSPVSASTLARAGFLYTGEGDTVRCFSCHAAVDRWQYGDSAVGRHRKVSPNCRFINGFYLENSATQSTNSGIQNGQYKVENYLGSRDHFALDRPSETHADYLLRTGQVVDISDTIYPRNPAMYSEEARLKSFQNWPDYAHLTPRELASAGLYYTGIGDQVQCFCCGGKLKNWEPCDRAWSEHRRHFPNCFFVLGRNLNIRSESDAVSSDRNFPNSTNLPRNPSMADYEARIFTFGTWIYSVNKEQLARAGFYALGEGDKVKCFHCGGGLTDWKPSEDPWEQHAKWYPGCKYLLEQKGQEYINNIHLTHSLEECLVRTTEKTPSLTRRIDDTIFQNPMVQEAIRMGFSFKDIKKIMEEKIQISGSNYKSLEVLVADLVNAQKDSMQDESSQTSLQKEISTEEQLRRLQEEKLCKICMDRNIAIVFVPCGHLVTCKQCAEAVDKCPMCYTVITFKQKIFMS
Chain of Dihydroorotate dehydrogenase (quinone), mitochondrial (Plasmodium falciparum (isolate 3D7)) (Q08210 whole entry, looked up): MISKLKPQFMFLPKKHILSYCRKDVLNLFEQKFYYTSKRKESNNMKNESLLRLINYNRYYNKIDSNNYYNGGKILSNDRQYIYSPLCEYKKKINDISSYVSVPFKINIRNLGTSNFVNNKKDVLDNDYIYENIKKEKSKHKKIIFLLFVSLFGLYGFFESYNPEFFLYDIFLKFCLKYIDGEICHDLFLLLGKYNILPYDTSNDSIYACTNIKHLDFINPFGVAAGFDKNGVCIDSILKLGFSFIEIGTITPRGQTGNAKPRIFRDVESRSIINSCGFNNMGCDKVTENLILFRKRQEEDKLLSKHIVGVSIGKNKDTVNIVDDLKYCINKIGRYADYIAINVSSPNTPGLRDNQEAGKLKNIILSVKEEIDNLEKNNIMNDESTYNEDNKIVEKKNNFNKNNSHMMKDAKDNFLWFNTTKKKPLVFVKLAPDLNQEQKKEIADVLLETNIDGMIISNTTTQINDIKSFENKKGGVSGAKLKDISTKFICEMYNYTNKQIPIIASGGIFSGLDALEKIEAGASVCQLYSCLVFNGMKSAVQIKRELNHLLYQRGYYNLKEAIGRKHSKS

On to `CCOC(=O)C[C@H]1[C@H](OC(=O)Cc2ccc3c(c2)OCO3)[C@@H](NC(=O)CC(C)C)c2cc(OCCCO)ccc2N1C(=O)Cc1ccc(OC)cc1`, for which the z-score was -0.334 in [1]; -0.252 (inactive) in assay [2]; -0.0151 (inactive) in assay [3]; 0.101 (inactive) in assay [5]; -1.73 (inactive) in assay [6]; 0.287 (inactive) in assay [7]. Further, the z-score in assay [8] is 0.629 (inactive); in assay [9] it was 0.2. Besides, the composite z-score is -1.26 (inactive) in [4] and -0.0622 in assay [10].
Consider `COc1ccc([Si](C)(C)[C@@H]2[C@@H](CCn3cc([C@H](O)c4ccccc4)nn3)O[C@]3(C(=O)N(Cc4ccc(N5CCC5=O)cc4)c4ccccc43)[C@H]2C)cc1`, for which the z-score in assay [1] is 0.606; in assay [2], 0.204 (inactive); in assay [3], -0.189 (inactive); in assay [5], 1.36 (inactive); in [6], 2.06 (inactive); in [7], 1.57 (inactive). In addition, the z-score in assay [8] was 1.18 (inactive); in [9], 1.1. Further, the composite z-score in [4] is -0.102 (inactive); in assay [10], -0.239.
For `CCC[C@@H]1C[C@@]1(CCC)[C@@H](NC(=O)OCc1ccccc1)c1ccc(-c2ccccc2)cc1`, the z-score in assay [1] was 2.43; in assay [2], -2.75 (inactive); in assay [3], 0.879 (inactive); in assay [5] it was 0.191 (inactive); in [6], 0.259 (inactive); in assay [7], 0.358 (inactive). The z-score in assay [8] is 0.492 (inactive); in assay [9] it was 1.72. Further, the figures for the composite z-score in [4] and in assay [10] were -0.251 (inactive) and -0.0669, respectively.
Turning to `CC(C)OC(=O)C=C1C[C@@H](c2ccc(C(F)(F)F)cc2)O[C@@H](c2ccc(C(F)(F)F)cc2)O1`, the z-score in assay [1] is 0.54; in assay [2], -5.34 (inactive); in assay [3] it was 0.533 (inactive); in assay [5], 0.257 (inactive); in [6] it was -1.93 (inactive); in assay [7], 0.2 (inactive). The z-score is 1.41 (inactive) in assay [8] and 0.0779 in assay [9]. In addition, the figures for the composite z-score in [4] and in [10] were -1.4 (inactive) and 0.371, respectively.
Regarding `C=CCC(OC(C)=O)[C@@H]1[C@@H](N(Cc2cc3ccccc3o2)C(=O)c2ccc(C)cc2)c2cc(OCCCO)ccc2N1C(=O)Cc1ccc(OC)cc1` (stereo not given in full), the z-score in assay [1] was 0.564; in [2] it was -0.859 (inactive); in assay [3], 0.655 (inactive); in [5], 0.0885 (inactive); in assay [6], 0.634 (inactive); in assay [7], -0.506 (inactive). Moreover, the values for the z-score in assay [8] and in assay [9] were -0.0196 (inactive) and 0.618, respectively. Further, the results for the composite z-score in assay [4] and in assay [10] were 0.889 (inactive) and -0.102, respectively.
Consider `O=C1NC(=O)C2C1C=CC(C(O)c1cccc3ccccc13)N2Nc1ccc(Cl)cc1Cl` (stereo not given), for which the z-score in assay [1] was -2.01; in assay [2], -4.99 (inactive); in [3] it was -1.66 (inactive); in assay [5] it was 0.875 (inactive); in [6], 0.981 (inactive); in [7], -0.693 (inactive). The z-score in assay [8] is -0.726 (inactive); in assay [9], -1.84. Further, the composite z-score in [4] was 0.847 (inactive); in assay [10], 0.351.
With `CCCCCCc1nc(C2CC2)cc2c1[Si](C(C)C)(C(C)C)OC2`, the z-score in assay [1] is -0.621; in assay [2], 0.436 (inactive); in assay [3], 0.0766 (inactive); in [5], -0.227 (inactive); in [6] it was -0.431 (inactive); in assay [7], -0.423 (inactive). Besides, the z-score in assay [8] was -0.606 (inactive); in assay [9], -0.584. Moreover, the composite z-score in [4] was -2.54 (inactive); in [10], -0.206.
As to `COC1OC[C@]2(C)[C@H]3C4=C(CN2C(=O)OC(C)(C)C)[C@H](C)C(CO)C(CO)C4CC[C@@H]13` (stereo not given in full), the z-score in assay [1] is -1.1; in assay [2] it was 1.14 (inactive); in assay [3] it was -1.25 (inactive); in [5], 0.523 (inactive); in assay [6] it was 1.06 (inactive); in assay [7], -0.34 (inactive). Further, the z-score in [8] is 0.154 (inactive); in [9], -0.975. The composite z-score in assay [4] was -0.0528 (inactive); in assay [10] it was 0.243.
Regarding `C=CCNC(=O)[C@@H]1[C@H]2C(=O)O[C@H](c3ccccc3)[C@H](c3ccccc3)N2[C@H](c2ccc(O)cc2)[C@@]12C(=O)N(C(=O)OCCOC)c1ccc(C#CC3(O)CCCCCC3)cc12`, the z-score in assay [1] is 0.919; in assay [2] it was 0.444 (inactive); in [3], -0.689 (inactive); in assay [5] it was -0.123 (inactive); in [6], 0.3 (inactive); in [7] it was 0.891 (inactive). The z-score in [8] was 0.957 (inactive); in assay [9], 0.196. The composite z-score was 0.263 (inactive) in [4] and -0.391 in [10].

(Values after PubChem BioAssay.)
